# Assay results published in paper PMC11062922 (Nature Chemical Biology, 2023).
# Where two headings read alike, the source gives them in different places.
# Key:
# [1] = test system: CDKL5; conditions: read-out: apparent Kd, n = 1
# [2] = test system: CLK4; conditions: read-out: apparent Kd, n = 1
# [3] = compound concentrations:100 nM and 1000 nM (sheet 'Lestaurtinib' of Supplementary Table 1),run:Lestaurtinib_02577_R1,Plate:MR016
# [4] = compound concentrations:100 nM and 1000 nM (sheet 'Lestaurtinib' of Supplementary Table 1),run:Lestaurtinib_02577_R2,Plate:MR016
# [5] = compound concentrations:100 nM and 1000 nM (sheet 'Lestaurtinib' of Supplementary Table 1),run:Lestaurtinib_02584_R1,Plate:MR017
# [6] = compound concentrations:100 nM and 1000 nM (sheet 'Lestaurtinib' of Supplementary Table 1),run:Lestaurtinib_02584_R2,Plate:MR017
# [7] = compound concentrations:100 nM and 1000 nM (sheet 'Lestaurtinib' of Supplementary Table 1),run:Lestaurtinib_02584_R3,Plate:MR017
# [8] = compound concentrations:100 nM and 1000 nM (sheet 'Lestaurtinib' of Supplementary Table 1),run:Lestaurtinib_02606_R1,Plate:MR019
# [9] = compound concentrations:100 nM and 1000 nM (sheet 'Lestaurtinib' of Supplementary Table 1),run:Lestaurtinib_02624_R2,Plate:MR020
# [10] = compound concentrations:100 nM and 1000 nM (sheet 'Lestaurtinib' of Supplementary Table 1),run:Lestaurtinib_02766_R3,Plate:MR027
substance,measurement,setting,value
Lestaurtinib,potency estimated from few doses,[1]; [3],82.6 nM
same,potency estimated from few doses,[1]; [4],144 nM
same,potency estimated from few doses,[1]; [5],86.8 nM
same,potency estimated from few doses,[1]; [6],37.3 nM
same,potency estimated from few doses,[1]; [7],565 nM
same,potency estimated from few doses,"[1]; compound concentrations:100 nM and 1000 nM (sheet 'Lestaurtinib' of Supplementary Table 1),run:Lestaurtinib_02601_R1,Plate:MR018",966 nM
same,potency estimated from few doses,"[1]; compound concentrations:100 nM and 1000 nM (sheet 'Lestaurtinib' of Supplementary Table 1),run:Lestaurtinib_02601_R2,Plate:MR018",921 nM
same,potency estimated from few doses,"[1]; compound concentrations:100 nM and 1000 nM (sheet 'Lestaurtinib' of Supplementary Table 1),run:Lestaurtinib_02601_R3,Plate:MR018",143 nM
same,potency estimated from few doses,[1]; [8],58.1 nM
same,potency estimated from few doses,"[1]; compound concentrations:100 nM and 1000 nM (sheet 'Lestaurtinib' of Supplementary Table 1),run:Lestaurtinib_02606_R2,Plate:MR019",98.3 nM
same,potency estimated from few doses,"[1]; compound concentrations:100 nM and 1000 nM (sheet 'Lestaurtinib' of Supplementary Table 1),run:Lestaurtinib_02624_R1,Plate:MR020",75 nM
same,potency estimated from few doses,[1]; [9],137 nM
same,potency estimated from few doses,"[1]; compound concentrations:100 nM and 1000 nM (sheet 'Lestaurtinib' of Supplementary Table 1),run:Lestaurtinib_02741_R2,Plate:MR023",695 nM
same,potency estimated from few doses,"[1]; compound concentrations:100 nM and 1000 nM (sheet 'Lestaurtinib' of Supplementary Table 1),run:Lestaurtinib_02748_R3,Plate:MR024",149 nM
same,potency estimated from few doses,"[1]; compound concentrations:100 nM and 1000 nM (sheet 'Lestaurtinib' of Supplementary Table 1),run:Lestaurtinib_02752_R1,Plate:MR025",225 nM
same,potency estimated from few doses,"[1]; compound concentrations:100 nM and 1000 nM (sheet 'Lestaurtinib' of Supplementary Table 1),run:Lestaurtinib_02752_R3,Plate:MR025",226 nM
same,potency estimated from few doses,"[1]; compound concentrations:100 nM and 1000 nM (sheet 'Lestaurtinib' of Supplementary Table 1),run:Lestaurtinib_02765_R2,Plate:MR026",212 nM
same,potency estimated from few doses,[1]; [10],28.6 nM
same,potency estimated from few doses,"[1]; compound concentrations:100 nM and 1000 nM (sheet 'Lestaurtinib' of Supplementary Table 1),run:Lestaurtinib_02795_R2,Plate:MR022",1690 nM
same,potency estimated from few doses,"[1]; compound concentrations:100 nM and 1000 nM (sheet 'Lestaurtinib' of Supplementary Table 1),run:Lestaurtinib_02795_R3,Plate:MR022",55.9 nM
same,potency estimated from few doses,"[1]; compound concentrations:100 nM and 1000 nM (sheet 'Lestaurtinib' of Supplementary Table 1),run:Lestaurtinib_02802_R2,Plate:MR029",130 nM
same,potency estimated from few doses,"[1]; compound concentrations:100 nM and 1000 nM (sheet 'Lestaurtinib' of Supplementary Table 1),run:Lestaurtinib_02896_R1,Plate:MR030",336 nM
same,potency estimated from few doses,"[1]; compound concentrations:100 nM and 1000 nM (sheet 'Lestaurtinib' of Supplementary Table 1),run:Lestaurtinib_02896_R2,Plate:MR030",99.8 nM
same,potency estimated from few doses,"[1]; compound concentrations:100 nM and 1000 nM (sheet 'Lestaurtinib' of Supplementary Table 1),run:Lestaurtinib_02896_R3,Plate:MR030",1300 nM
same,potency estimated from few doses,"[1]; compound concentrations:100 nM and 1000 nM (sheet 'Lestaurtinib' of Supplementary Table 1),run:Lestaurtinib_03172_R1,Plate:MR031",298 nM
same,potency estimated from few doses,"[1]; compound concentrations:100 nM and 1000 nM (sheet 'Lestaurtinib' of Supplementary Table 1),run:Lestaurtinib_03172_R3,Plate:MR031",99.7 nM
same,potency estimated from few doses,"[1]; compound concentrations:100 nM and 1000 nM (sheet 'Lestaurtinib' of Supplementary Table 1),run:Lestaurtinib_03260_R2,Plate:MR033",460 nM
same,potency estimated from few doses,"[1]; compound concentrations:100 nM and 1000 nM (sheet 'Lestaurtinib' of Supplementary Table 1),run:Lestaurtinib_03260_R3,Plate:MR033",730 nM
same,potency estimated from few doses,"[2]; compound concentrations:100 nM and 1000 nM (sheet 'Lestaurtinib' of Supplementary Table 1),run:Lestaurtinib_02339_R1,Plate:MR001",43.2 nM
same,potency estimated from few doses,"[2]; compound concentrations:100 nM and 1000 nM (sheet 'Lestaurtinib' of Supplementary Table 1),run:Lestaurtinib_02339_R2,Plate:MR001",51.8 nM
same,potency estimated from few doses,"[2]; compound concentrations:100 nM and 1000 nM (sheet 'Lestaurtinib' of Supplementary Table 1),run:Lestaurtinib_02339_R3,Plate:MR001",29.6 nM
same,potency estimated from few doses,"[2]; compound concentrations:100 nM and 1000 nM (sheet 'Lestaurtinib' of Supplementary Table 1),run:Lestaurtinib_02364_R2,Plate:MR002",35.4 nM
same,potency estimated from few doses,"[2]; compound concentrations:100 nM and 1000 nM (sheet 'Lestaurtinib' of Supplementary Table 1),run:Lestaurtinib_02367_R2,Plate:MR003",78.8 nM
same,potency estimated from few doses,"[2]; compound concentrations:100 nM and 1000 nM (sheet 'Lestaurtinib' of Supplementary Table 1),run:Lestaurtinib_02367_R3,Plate:MR003",56.1 nM
same,potency estimated from few doses,"[2]; compound concentrations:100 nM and 1000 nM (sheet 'Lestaurtinib' of Supplementary Table 1),run:Lestaurtinib_02381_R1,Plate:MR004",62.4 nM
same,potency estimated from few doses,"[2]; compound concentrations:100 nM and 1000 nM (sheet 'Lestaurtinib' of Supplementary Table 1),run:Lestaurtinib_02381_R2,Plate:MR004",34.7 nM
same,potency estimated from few doses,"[2]; compound concentrations:100 nM and 1000 nM (sheet 'Lestaurtinib' of Supplementary Table 1),run:Lestaurtinib_02381_R3,Plate:MR004",51.1 nM
same,potency estimated from few doses,"[2]; compound concentrations:100 nM and 1000 nM (sheet 'Lestaurtinib' of Supplementary Table 1),run:Lestaurtinib_02407_R2,Plate:MR005",17 nM
same,potency estimated from few doses,"[2]; compound concentrations:100 nM and 1000 nM (sheet 'Lestaurtinib' of Supplementary Table 1),run:Lestaurtinib_02407_R3,Plate:MR005",22.9 nM
same,potency estimated from few doses,"[2]; compound concentrations:100 nM and 1000 nM (sheet 'Lestaurtinib' of Supplementary Table 1),run:Lestaurtinib_02422_R1,Plate:MR006",27.9 nM
same,potency estimated from few doses,"[2]; compound concentrations:100 nM and 1000 nM (sheet 'Lestaurtinib' of Supplementary Table 1),run:Lestaurtinib_02422_R3,Plate:MR006",48 nM
same,potency estimated from few doses,"[2]; compound concentrations:100 nM and 1000 nM (sheet 'Lestaurtinib' of Supplementary Table 1),run:Lestaurtinib_02437_R1,Plate:MR007",25 nM
same,potency estimated from few doses,"[2]; compound concentrations:100 nM and 1000 nM (sheet 'Lestaurtinib' of Supplementary Table 1),run:Lestaurtinib_02437_R2,Plate:MR007",71.7 nM
same,potency estimated from few doses,"[2]; compound concentrations:100 nM and 1000 nM (sheet 'Lestaurtinib' of Supplementary Table 1),run:Lestaurtinib_02438_R1,Plate:MR008",19.3 nM
same,potency estimated from few doses,"[2]; compound concentrations:100 nM and 1000 nM (sheet 'Lestaurtinib' of Supplementary Table 1),run:Lestaurtinib_02438_R3,Plate:MR008",141 nM
same,potency estimated from few doses,"[2]; compound concentrations:100 nM and 1000 nM (sheet 'Lestaurtinib' of Supplementary Table 1),run:Lestaurtinib_02443_R1,Plate:MR009",80.9 nM
same,potency estimated from few doses,"[2]; compound concentrations:100 nM and 1000 nM (sheet 'Lestaurtinib' of Supplementary Table 1),run:Lestaurtinib_02443_R2,Plate:MR009",75.8 nM
same,potency estimated from few doses,"[2]; compound concentrations:100 nM and 1000 nM (sheet 'Lestaurtinib' of Supplementary Table 1),run:Lestaurtinib_02473_R1,Plate:MR010",58 nM
same,potency estimated from few doses,"[2]; compound concentrations:100 nM and 1000 nM (sheet 'Lestaurtinib' of Supplementary Table 1),run:Lestaurtinib_02473_R2,Plate:MR010",35.2 nM
same,potency estimated from few doses,"[2]; compound concentrations:100 nM and 1000 nM (sheet 'Lestaurtinib' of Supplementary Table 1),run:Lestaurtinib_02482_R2,Plate:MR011",86.4 nM
same,potency estimated from few doses,"[2]; compound concentrations:100 nM and 1000 nM (sheet 'Lestaurtinib' of Supplementary Table 1),run:Lestaurtinib_02487_R2,Plate:MR012",73.6 nM
same,potency estimated from few doses,"[2]; compound concentrations:100 nM and 1000 nM (sheet 'Lestaurtinib' of Supplementary Table 1),run:Lestaurtinib_02496_R2,Plate:MR013",98.1 nM
same,potency estimated from few doses,"[2]; compound concentrations:100 nM and 1000 nM (sheet 'Lestaurtinib' of Supplementary Table 1),run:Lestaurtinib_02496_R3,Plate:MR013",54.4 nM
same,potency estimated from few doses,"[2]; compound concentrations:100 nM and 1000 nM (sheet 'Lestaurtinib' of Supplementary Table 1),run:Lestaurtinib_02566_R1,Plate:MR014",47.9 nM
same,potency estimated from few doses,"[2]; compound concentrations:100 nM and 1000 nM (sheet 'Lestaurtinib' of Supplementary Table 1),run:Lestaurtinib_02572_R1,Plate:MR015",74.6 nM
same,potency estimated from few doses,"[2]; compound concentrations:100 nM and 1000 nM (sheet 'Lestaurtinib' of Supplementary Table 1),run:Lestaurtinib_02572_R2,Plate:MR015",41.6 nM
same,potency estimated from few doses,"[2]; compound concentrations:100 nM and 1000 nM (sheet 'Lestaurtinib' of Supplementary Table 1),run:Lestaurtinib_02572_R3,Plate:MR015",53.8 nM
same,potency estimated from few doses,[2]; [3],877 nM
same,potency estimated from few doses,[2]; [4],830 nM
same,potency estimated from few doses,[2]; [5],65.8 nM
same,potency estimated from few doses,[2]; [6],67.9 nM
same,potency estimated from few doses,[2]; [7],44.4 nM
same,potency estimated from few doses,[2]; [8],78.2 nM
same,potency estimated from few doses,"[2]; compound concentrations:100 nM and 1000 nM (sheet 'Lestaurtinib' of Supplementary Table 1),run:Lestaurtinib_02606_R3,Plate:MR019",45.4 nM
same,potency estimated from few doses,[2]; [9],79.1 nM
same,potency estimated from few doses,"[2]; compound concentrations:100 nM and 1000 nM (sheet 'Lestaurtinib' of Supplementary Table 1),run:Lestaurtinib_02624_R3,Plate:MR020",55.4 nM
same,potency estimated from few doses,"[2]; compound concentrations:100 nM and 1000 nM (sheet 'Lestaurtinib' of Supplementary Table 1),run:Lestaurtinib_02724_R2,Plate:MR021",62.7 nM
same,potency estimated from few doses,"[2]; compound concentrations:100 nM and 1000 nM (sheet 'Lestaurtinib' of Supplementary Table 1),run:Lestaurtinib_02724_R3,Plate:MR021",76.1 nM
same,potency estimated from few doses,"[2]; compound concentrations:100 nM and 1000 nM (sheet 'Lestaurtinib' of Supplementary Table 1),run:Lestaurtinib_02741_R3,Plate:MR023",62 nM
same,potency estimated from few doses,"[2]; compound concentrations:100 nM and 1000 nM (sheet 'Lestaurtinib' of Supplementary Table 1),run:Lestaurtinib_02748_R2,Plate:MR024",132 nM
same,potency estimated from few doses,[2]; [10],69.4 nM
same,potency estimated from few doses,"[2]; compound concentrations:100 nM and 1000 nM (sheet 'Lestaurtinib' of Supplementary Table 1),run:Lestaurtinib_02768_R2,Plate:MR028",1150 nM
